Counter-ions that a name gives are not always drawn. ± gives the standard deviation of the averaged measurements. Whole data set: some 1,700 compounds, median “cell number in HSV-1-infected wells relative to infected DMSO wells (H2B-RFP signal)” near 100, cut for the highest 2% near 140. This is one part of a sample in which the highest values are shown more often than they occur.
These compounds were tested on A549 infected with HSV-1 (assay: cell number in HSV-1-infected wells relative to infected DMSO wells (H2B-RFP signal); higher = more surviving cells (uninfected or antiviral-protected wells give about 200%; low = toxicity)). Settings: 10 µM; 48 h; MOI: 0.1.
Procedure: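 Selleck FDA-approved library (L1300) screened in duplicate at 10 µM on A549 H2B-mRuby cells in 384-well plates, infected with HSV-1 strain 17 YFP-ICP4 at MOI 0.1 one hour before drug addition. Imaged after 2 days at 37°C. Cell growth (H2B-RFP) and infection (ICP4-YFP) are expressed as % of DMSO-treated wells. Hits: growth >90% and infection <20% of DMSO.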

Row | Structure (SMILES) | cell number in HSV-1-infected wells
1 | Cc1c(O)cccc1C(=O)N[C@@H](CSc1ccccc1)[C@H](O)CN1C[C@H]2CCCC[C@H]2C[C@H]1C(=O)NC(C)(C)C [Nelfinavir Mesylate] | 157 ± 33%
2 | CC(C)(CO)C(O)C(=O)NCCC(=O)O [Calcium D-Panthotenate] | 118 ± 22%
3 | N[C@@H](CS)C(=O)O [L-Cysteine HCl] | 129 ± 9.3%
4 | CCCCS(=O)(=O)N[C@@H](Cc1ccc(OCCCCC2CCNCC2)cc1)C(=O)O [Tirofiban Hydrochloride] | 128 ± 12%
5 | COc1ccc(C[C@H](N)C(=O)N[C@H]2[C@@H](O)[C@H](n3cnc4c(N(C)C)ncnc43)O[C@@H]2CO)cc1 [Puromycin 2HCl] | 41.2 ± 1.6%
6 | Nc1ccn([C@@H]2O[C@H](CO)[C@@H](O)[C@@H]2O)c(=O)n1 [Cytarabine hydrochloride] | 51.7 ± 21%
7 | Nc1ccn([C@H]2CC[C@@H](CO)O2)c(=O)n1 [Zalcitabine] | 105 ± 7%
8 | Nc1ccn([C@@H]2O[C@H](CO)[C@@H](O)[C@@H]2O)c(=O)n1 [Cytarabine] | 44.2 ± 11%
9 | Nc1ccn(C[C@@H](CO)OCP(=O)(O)O)c(=O)n1 [Cidofovir] | 164 ± 11%
10 | Nc1c(Br)cc(Br)cc1CN[C@H]1CC[C@H](O)CC1 [Ambroxol HCl] | 117 ± 21%
11 | Nc1c(Br)cc(Br)cc1CN[C@H]1CC[C@H](O)CC1 [Ambroxol] | 63.56 ± 0.013%
12 | CC(C)C[C@H](NC(=O)[C@@H](NC(=O)c1cccc(-c2ccccc2)n1)[C@@H](C)O)B(O)O | 79.7 ± 13%
13 | O=C1/C(=C2\Nc3ccc(S(=O)(=O)O)cc3C2=O)Nc2ccc(S(=O)(=O)O)cc21 [Indigo carmine] | 126 ± 4.3%
14 | OC[C@@H](O)CN1CCN(c2ccccc2)CC1 [Levodropropizine] | 99.4 ± 1.6%
15 | CCC1(c2c[nH]cn2)Cc2ccccc2C1 [Atipamezole hydrochloride] | 95.8 ± 8.9%
16 | CCC1(c2c[nH]cn2)Cc2ccccc2C1 [Atipamezole] | 103 ± 19%
17 | CCCCC(CC)COC(=O)C(C#N)=C(c1ccccc1)c1ccccc1 (centres undefined) [Octocrylene] | 115 ± 4.8%
18 | CCOC(=O)[C@H]1O[C@@H]1C(=O)N[C@@H](CC(C)C)C(=O)NCCC(C)C [Aloxistatin] | 150.2 ± 0.33%
19 | C[C@]1(COc2ccc(N3CCC(Oc4ccc(OC(F)(F)F)cc4)CC3)cc2)Cn2cc([N+](=O)[O-])nc2O1 [Delamanid] | 117 ± 18%
20 | OC[C@@H](O)[C@@H](O)[C@H](O)[C@@H](O)CO [Sorbitol] | 97.2 ± 17%
21 | OC[C@@H](O)[C@H](O)[C@@H](O)CO [Xylitol] | 146 ± 3%
22 | OC[C@@H](O)[C@@H](O)[C@H](O)[C@H](O)CO [D-Mannitol] | 107 ± 11%

Row | Structure (SMILES) | cell number in HSV-1-infected wells
23 | Cn1nnc(-c2ccc(-c3ccc(N4C[C@H](CO)OC4=O)cc3F)cn2)n1 [Tedizolid] | 104 ± 5.8%
24 | CCCCCCCCCCCCCCCC(=O)O[C@@H]1[C@@H](O)[C@@H](O)[C@@H]([C@H](NC(=O)[C@@H]2C[C@@H](CCC)CN2C)[C@H](C)Cl)O[C@@H]1SC [Clindamycin palmitate HCl] | 85.3 ± 3.2%
25 | Cc1cc(-c2ccccc2)nnc1NCCN1CCOCC1 [Minaprine dihydrochloride] | 94.3 ± 12%
26 | Cc1ccccc1-c1cc(N2CCN(C)CC2)ncc1N(C)C(=O)C(C)(C)c1cc(C(F)(F)F)cc(C(F)(F)F)c1 [Netupitant] | 146 ± 30%
27 | CN1CCC(=C2c3ccccc3CCn3c(C=O)cnc32)CC1 [Alcaftadine] | 127.9 ± 0.97%
28 | CCOC(=O)CCC(=O)O[C@H]1[C@H](O[C@@H]2[C@@H](C)[C@H](O[C@H]3C[C@@](C)(OC)[C@@H](O)[C@H](C)O3)[C@@H](C)C(=O)O[C@H](CC)[C@@](C)(O)[C@H](O)[C@@H](C)C(=O)[C@H](C)C[C@@]2(C)O)O[C@H](C)C[C@@H]1N(C)C [Erythromycin Ethylsuccinate] | 118 ± 17%
29 | C[C@@H](O)[C@@H]1NC(=O)[C@H](CCCCN)NC(=O)[C@@H](Cc2c[nH]c3ccccc23)NC(=O)[C@H](Cc2ccccc2)NC(=O)[C@@H](NC(=O)[C@H](N)Cc2ccccc2)CSSC[C@@H](C(=O)N[C@H](CO)[C@@H](C)O)NC1=O [Octreotide Acetate] | 96.3 ± 13%
30 | CC(O)C(=O)O.N (centres undefined) [Ammonium lactate] | 91.3 ± 9.4%
31 | CCn1c(=O)c(-c2cc[nH]n2)cc2c(C)nc(N)nc21 | 79.6 ± 6.9%
32 | CC1(C)S[C@@H]2[C@H](NC(=O)[C@H](N)c3ccccc3)C(=O)N2[C@H]1C(=O)OCOC(=O)[C@@H]1N2C(=O)C[C@H]2S(=O)(=O)C1(C)C [Sultamicillin] | 104 ± 5.9%
33 | COc1cc(S(=O)(=O)O)ccc1O [Sulfogaiacol] | 98.6 ± 40%
34 | O=C(Nc1nc2cccc(-c3ccc(CN4CCS(=O)(=O)CC4)cc3)n2n1)C1CC1 [Filgotinib (GLPG0634)] | 76.8 ± 6.2%
35 | Nc1nc2c(ncn2COC(CO)CO)c(=O)[nH]1 [Ganciclovir] | 192.4 ± 0.4%
36 | CC(C)[C@H](N)C(=O)OCCOCn1cnc2c(=O)nc(N)[nH]c21 [Valaciclovir HCl] | 167 ± 22%
37 | O=c1[nH]cnc2c1ncn2[C@@H]1O[C@H](CO)[C@@H](O)[C@H]1O [Inosine] | 126 ± 7.8%
38 | Nc1nc2c(ncn2COCCO)c(=O)[nH]1 [Aciclovir] | 225 ± 2.6%
39 | C=C1[C@H](CO)[C@@H](O)C[C@@H]1n1cnc2c(=O)[nH]c(N)nc21 [Entecavir] | 130 ± 39%
40 | C=C1[C@H](CO)[C@@H](O)C[C@@H]1n1cnc2c(=O)[nH]c(N)nc21 [Entecavir Hydrate] | 150 ± 12%
41 | O=c1[nH]cnc2c1ncn2[C@H]1CC[C@@H](CO)O1 [Didanosine] | 99.6 ± 8.7%
42 | CS(=O)(=O)Nc1cc2occ(NC=O)c(=O)c2cc1Oc1ccccc1 [Iguratimod] | 108 ± 15%
43 | CC(C)OC(=O)CCC/C=C\C[C@@H]1[C@@H](/C=C/[C@@H](O)COc2cccc(C(F)(F)F)c2)[C@H](O)C[C@@H]1O [Travoprost] | 39.8 ± 12%
44 | C[C@@H](O)[C@H]1C(=O)N2C(C(=O)[O-])=C(SC3Cn4cnc[n+]4C3)[C@H](C)[C@H]12 (some centres undefined) [Biapenem] | 91.1 ± 10%

Row | Structure (SMILES) | cell number in HSV-1-infected wells
45 | O=C(O)C(=O)O.[NH-][C@@H]1CCCC[C@H]1[NH-].[Pt+2] [Oxaliplatin] | 64.1 ± 10%
46 | Clc1ccc2c(c1)CCc1cccnc1C2=C1CCNCC1 [Desloratadine] | 116 ± 6.4%
47 | C[C@H](CCC(=O)O)[C@H]1CC[C@H]2[C@@H]3C(=O)C[C@@H]4CC(=O)CC[C@]4(C)[C@H]3CC(=O)[C@]12C [Dehydrocholic acid] | 89.8 ± 1.7%
48 | COc1cc2c(cc1Cc1cccc(Cl)c1F)c(=O)c(C(=O)O)cn2[C@H](CO)C(C)C [Elvitegravir (GS-9137, JTK-303)] | 105 ± 10%
49 | CCCc1ncc(C[n+]2ccccc2C)c(N)n1 [Amprolium HCl] | 105 ± 10%
50 | CC[C@H](C)[C@H](NC(=O)[C@@H]1CCCN1C(=O)CNC(=O)[C@H](Cc1ccccc1)NC(=O)[C@H](CC(N)=O)NC(=O)[C@H](CC(N)=O)NC(=O)[C@H](CO)NC(=O)[C@H](CO)NC(=O)[C@H](Cc1c[nH]cn1)NC(=O)[C@@H](NC(=O)[C@H](CC(C)C)NC(=O)[C@H](Cc1ccccc1)NC(=O)[C@H](CC(N)=O)NC(=O)[C@H](C)NC(=O)[C@H](CC(C)C)NC(=O)[C@H](CCCNC(=N)N)NC(=O)[C@H](CCC(N)=O)NC(=O)[C@@H](NC(=O)[C@H](C)NC(=O)[C@@H]1CSSC[C@H](NC(=O)[C@@H](N)CCCCN)C(=O)N[C@@H](CC(N)=O)C(=O)N[C@@H]([C@@H](C)O)C(=O)N[C@@H](C)C(=O)N[C@@H]([C@@H](C)O)C(=O)N1)[C@@H](C)O)C(C)C)C(=O)N[C@@H](CC(C)C)C(=O)N1CCC[C@H]1C(=O)N1CCC[C@H]1C(=O)N[C@H](C(=O)N[C@@H](CC(N)=O)C(=O)N[C@H](C(=O)NCC(=O)N[C@@H](CO)C(=O)N[C@@H](CC(N)=O)C(=O)N[C@H](C(=O)N[C@@H](Cc1ccc(O)cc1)C(N)=O)[C@@H](C)O)C(C)C)[C@@H](C)O [Pramlintide Acetate] | 134 ± 20%
51 | CC(C)[C@H](N)C(=O)OCC(CO)OCn1cnc2c(=O)[nH]c(N)nc21 (some centres undefined) [Valganciclovir HCl] | 207 ± 2.2%
52 | O=C(O)c1cccc(-c2noc(-c3ccccc3F)n2)c1 [Ataluren (PTC124)] | 116 ± 9.6%
53 | CN(C)CCOC(c1ccc(Cl)cc1)c1ccccn1 (centres undefined) [CarbinoxaMine Maleate] | 148 ± 27%
54 | CN(C)CCOC(c1ccccc1)c1ccccc1 [Diphenhydramine HCl] | 102 ± 25%
55 | CN(C)CCC(c1ccc(Cl)cc1)c1ccccn1 (centres undefined) [Chlorpheniramine Maleate] | 94.3 ± 16%
56 | CC1(C)S[C@@H]2[C@H](NC(=O)[C@H](C(=O)O)c3ccsc3)C(=O)N2[C@H]1C(=O)O [Ticarcillin sodium] | 95.4 ± 22%
57 | CC(C)(C)c1cc(C(C)(C)C)c(NC(=O)c2c[nH]c3ccccc3c2=O)cc1O [Ivacaftor (VX-770)] | 64.8 ± 7%
58 | Cc1ccc(C(=O)N(CCCN)[C@@H](c2nc3cc(Cl)ccc3c(=O)n2Cc2ccccc2)C(C)C)cc1 | 12.9 ± 5.4%
59 | Nc1c(CC(=O)O)cccc1C(=O)c1ccccc1 [Amfenac Sodium Monohydrate] | 115 ± 14%
60 | Cc1cccc(Nc2ccccc2C(=O)O)c1C [Mefenamic Acid] | 94.2 ± 6%
61 | Cc1ccc(Cl)c(Nc2ccccc2C(=O)O)c1Cl [Meclofenamate Sodium] | 156 ± 21%
62 | Cc1c(Cl)cccc1Nc1ccccc1C(=O)O [Tolfenamic Acid] | 120 ± 2%
63 | O=C(c1ccc(F)c(F)c1Nc1ccc(I)cc1F)N1CC(O)([C@@H]2CCCCN2)C1 [Cobimetinib (GDC-0973, RG7420)] | 32.6 ± 21%
64 | CC(=O)c1cc2c(o1)C(=O)c1ccccc1C2=O [Napabucasin] | 27.4 ± 21%

Source: the supplement of paper PMC11537057
